The full ranking holds about 33,000 sequences; the median of “E-score (-0.5 to 0.5)” is about -0.013, and the highest 2% start at about 0.3. Only a selection was taken, and the highest values are over-represented in it overall.
Molecular target: T1, Msn1 (UniProt P22148)
T1 sequence: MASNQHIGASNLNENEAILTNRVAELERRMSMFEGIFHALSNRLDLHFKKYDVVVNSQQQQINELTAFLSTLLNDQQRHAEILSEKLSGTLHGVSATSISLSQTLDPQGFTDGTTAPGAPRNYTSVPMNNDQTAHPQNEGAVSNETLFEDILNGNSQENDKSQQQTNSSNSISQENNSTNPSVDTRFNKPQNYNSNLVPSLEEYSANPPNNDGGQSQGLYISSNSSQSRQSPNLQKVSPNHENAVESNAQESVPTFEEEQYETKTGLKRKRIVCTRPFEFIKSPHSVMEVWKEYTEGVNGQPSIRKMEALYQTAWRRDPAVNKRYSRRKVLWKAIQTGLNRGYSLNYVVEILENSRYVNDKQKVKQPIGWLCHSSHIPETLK
Assay: PBM E-score (8-mer binding enrichment) (E-score (-0.5 to 0.5)); higher = stronger / more preferred TF binding
Settings: protein concentration: 200 nM; construct: GST-full length
Experimental: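 Universal 'all 10-mer' protein binding microarrays (Agilent AMADID 015681) probed with GST-tagged S. cerevisiae TFs (full-length or DBD) made by in vitro transcription/translation (PURExpress), about 100-200 nM. Bound TF was detected with fluorescent anti-GST. Each ungapped 8-mer (which stands for itself and its reverse complement) is scored by the PBM enrichment score (E-score), a modified Wilcoxon-Mann-Whitney statistic from -0.5 to +0.5, computed with the Universal PBM Analysis Suite. Scale: above 0.35 generally sequence-specific binding.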

Row | Sequence | PBM E-score
1 | CTAAATTA | 0.144
2 | AAAGACTT | 0.0779
3 | ATAGATCC | -0.0574
4 | CTTCATCA | -0.143
5 | AGTGTCCA | 0.219
6 | CCGACAAA | 0.42
7 | ATCGTATG | 0.0884
8 | GAGTGTGC | 0.0104
9 | CTATGTCC | 0.461
10 | AAGTACGG | 0.0556
11 | CCACTGGA | -0.216
12 | GGGACAAC | 0.375
13 | ATTGTCAA | 0.12
14 | TAAGTTAA | -0.0568
15 | CGTATTGA | -0.0137
16 | AGTCTAAA | 0.0711
17 | AATGGCTA | -0.0496
18 | ACGCAAGA | 0.0419
19 | AAGTACCA | 0.107
20 | ATGTCGAG | 0.162
21 | AGTCCCAA | 0.17
22 | ATATGTCA | 0.401
23 | ATCTTCCA | -0.148
24 | CGACATCC | 0.0825
25 | AATGTACT | 0.364

Row | Sequence | PBM E-score
26 | CAGGCCGC | -0.144
27 | AAATATGA | 0.154
28 | GTAGTACA | 0.167
29 | CAAATGTC | 0.471
30 | CGTAGGGA | 0.0214
31 | AGTGTCTG | 0.154
32 | CTGAGCGA | 0.0585
33 | ACACATAA | 0.217
34 | AGCGAATG | -0.207
35 | AGAGGTAG | -0.163
36 | TGTCATAA | 0.397
37 | GACATGAC | 0.335
38 | GAAATTCA | 0.103
39 | GAGACATA | 0.448
40 | GCAAATGC | -0.113
41 | ATGAGCAT | 0.017
42 | GTCCTACA | 0.385
43 | AAGTCGGA | 0.158
44 | GTATGGAA | -0.0401
45 | TGTATCAA | 0.325
46 | GACCTATC | 0.0973
47 | TGTACACA | 0.279
48 | AATAGGAA | 0.102
49 | CATGTCAA | 0.236
50 | CAGGGACG | 0.165

Row | Sequence | PBM E-score
51 | CAATGTCC | 0.47
52 | GCTGCTCC | -0.218
53 | CATATGTA | 0.245
54 | ATTGTCCA | 0.466
55 | ACTTGGCT | -0.176
56 | CTGGACAA | 0.43
57 | ACTGTCCG | 0.183
58 | TCATATGA | 0.297
59 | CTTAGACA | 0.232
60 | CAACGGAC | 0.121
61 | GACTCCTC | -0.149
62 | AATTGTAG | 0.167
63 | GCTTTCCC | 0.00071
64 | CCTGGACG | -0.182
65 | AGATTGTG | -0.0281
66 | AGTCTGAA | 0.029
67 | GACATTAC | 0.442
68 | ATGACAAG | 0.298
69 | GCACCGAA | 0.0642
70 | AACATGTC | 0.401
71 | CGCCTGGA | -0.0478
72 | AGACAAAT | 0.482
73 | AAGGGCGG | -0.21
74 | ACATTAAC | 0.254
75 | CCATTTTC | 0.136

Row | Sequence | PBM E-score
76 | ATCCGGAA | 0.215
77 | ACAACATG | 0.0414
78 | ACATGTCC | 0.48
79 | AAATTAAT | 0.199
80 | AGTACTAA | 0.121
81 | GCTCTCAC | -0.29
82 | CGACAGGC | -0.152
83 | CATATGTC | 0.449
84 | ACACGGAG | 0.00035
85 | ACACCGTG | -0.05
86 | ACGAGGCG | 0.0795
87 | CTGAGAGA | -0.0585
88 | ATATATTG | -0.172
89 | ATTTAATG | 0.202
90 | ATGACAAA | 0.433
91 | ACATTTTC | 0.337
92 | AATGCGGA | 0.114
93 | GCGACAAC | 0.167
94 | GTTGGACA | 0.437
95 | TATCGGGA | 0.178
96 | AAGCTCGT | 0.0392
97 | GAGCTCGC | -0.0509
98 | GATGTCAC | 0.26
99 | ATACAAAC | 0.125
100 | ACGTGAAA | 0.119

Row | Sequence | PBM E-score
101 | CCTGTTGA | -0.00042
102 | CCTATGTA | -0.0586
103 | CTACGACC | -0.119
104 | ACGAAGCT | -0.0736
105 | CCAAATCG | -0.101
106 | GATTCTAA | 0.0481
107 | ACTGTCAC | 0.00673
108 | ACACAGGT | 0.0743
109 | AGGAAATC | 0.0408
110 | ACAAATCC | 0.265
111 | ATGTCACC | 0.303
112 | ACAGGTGG | -0.0714
113 | ATTTGCAA | 0.103
114 | CCGACATC | 0.0379
115 | CAATGACA | 0.298
116 | GTGTCTAA | 0.192
117 | GCAGACAA | 0.341
118 | GCGGCCGA | -0.0302
119 | CCGACCCC | -0.354
120 | CGTCCCTA | -0.0646
121 | AGACTTTA | 0.0848
122 | GTGGGACA | 0.455
123 | CCGGACAC | 0.288
124 | GATTGTAA | 0.0176
125 | AGAATGTC | 0.459

Row | Sequence | PBM E-score
126 | CGAAACCG | 0.0338
127 | GATCAGAC | -0.195
128 | AACTACTT | 0.00311
129 | CTGGGCCC | -0.252
130 | AGCTCACA | -0.111
131 | GCAAGAAA | 0.0128
132 | ACATGACA | 0.297
133 | AGGACAAC | 0.436
134 | GGTGCGGA | -0.047
135 | AACATGAT | 0.173
136 | ATACAAAA | 0.2
137 | ACCGCGCC | -0.168
138 | ATCCCTGC | -0.24
139 | ATAGGTTG | -0.0907
140 | TACACAAA | 0.205
141 | CAATTCAG | 0.0996
142 | GCACATGA | -0.0829
143 | CACCGGTA | 0.0943
144 | CTAGCTCA | -0.0294
145 | CGATTGTA | 0.088
146 | TAGGGAAA | -0.0483
147 | ATGTCACG | 0.31
148 | ATTGTTTG | 0.202
149 | ACCGACAA | 0.268
150 | ACTGTCTG | 0.079

Row | Sequence | PBM E-score
151 | CGCTGACA | 0.314
152 | TGTACCAA | 0.328
153 | GTGTCGTA | 0.228
154 | GACACATA | 0.361
155 | AAGTACAG | 0.0535
156 | CCATTGTC | 0.311
157 | ACTCGAGT | 0.14
158 | GTGTCCAA | 0.389
159 | GCAGACCA | -0.0683
160 | ACATACTC | 0.0584
161 | ACTGGGCC | -0.0731
162 | ATTGTTCG | 0.259
163 | ATTGGACC | -0.101
164 | TCAGGACA | 0.461
165 | TATTAATA | -0.134
166 | TCCTTAGA | 0.117
167 | CTGTCCTA | 0.346
168 | CCCATGTA | 0.0749
169 | GCATTTCA | 0.0826
170 | CCCAACGC | 0.0471
171 | CTGACATA | 0.269
172 | CACATATC | 0.0551
